In PubChem BioAssay (NCATS):
The source made the active and inactive calls. How the calls were made is not given here.
Potency means the concentration at half of the fitted maximal effect.

Each molecule was assayed on HIV-1 nucleocapsid protein NCp7 (binding to TG oligonucleotide) (assay: HIV Nucleocapsid (AID 346;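 further: potency is for inhibitors that block NC binding and lower polarization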)). Conditions: HIV-1 NC / fluorescein-TGTGTGTG probe, fluorescence polarization.
In short: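 Fluorescence polarization readout: labelled TG4xF oligo (10 nM) with 100 nM nucleocapsid protein, high-salt (250mM NaCl) Hepes pH 7.5 buffer containing zinc and fresh reducing agents. Compounds added by pin tool; incubation 1 hr, room temperature.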
For `COc1cccc(Cn2c(=O)c(C)nc3cnc(OC)nc32)c1`, the Potency was > 20 µM (inactive).
With `O=C(c1cccc(F)c1)N1CCC2(CCCN(c3ncccn3)C2)CC1` the Potency was > 20 µM (inactive).
`CN1CCN(c2ncc3nc(CCc4ccccc4)c(=O)n(Cc4ccc(F)cc4)c3n2)CC1` was tested, and the Potency was > 20 µM (inactive).
In the case of `COc1ccc(C(=O)N2CCC[C@@]3(CCN(c4cccc(-c5ccccc5)c4)C3)C2)cc1`, the Potency is reported as > 20 µM (inactive).
`Cn1c(=O)c(-c2ccccc2)nc2cnc(N3CCOCC3)nc21` was tested, and the Potency was > 20 µM (inactive).
In the case of `O=c1cnc2cnc(Oc3cccc(Cl)c3)nc2n1Cc1ccc(F)cc1`, the Potency is reported as > 20 µM (inactive).
With `COc1ncc2nc(-c3cccs3)c(=O)n(CCc3ccccc3)c2n1` the Potency was > 20 µM (inactive).
With `c1ccc(Nc2cc(-c3ccoc3)ncn2)cc1` the Potency was > 20 µM (inactive).
`Cc1nc2cnc(N3CCOCC3)nc2n(CCc2ccccc2)c1=O` was tested, and the Potency was > 20 µM (inactive).
For `Cc1cccc(CNc2nc(-c3cccnc3)nc3ccccc23)c1`, the Potency was > 20 µM (inactive).
`COc1ccccc1CCn1c(=O)c(-c2cc(F)cc(F)c2)nc2cncnc21` was tested, and the Potency was > 20 µM (inactive).
For `COc1ccc(-c2nc3cnc(OC)nc3n(C[C@H]3CCCO3)c2=O)cc1`, the Potency was > 20 µM (inactive).
For `N#CCCn1c(=O)c(-c2ccc(Cl)cc2)nc2cnc(Oc3cccc(Cl)c3)nc21`, the Potency was > 4 µM (inactive).
For `CN1CCN(c2ncnc3ccc(-c4ccc(C(=O)N(C)C)cc4)cc23)CC1`, the Potency was > 20 µM (inactive).
With `CN1CCN(c2ncc3nc(-c4cc(F)cc(F)c4)c(=O)n(CCc4ccccc4)c3n2)CC1` the Potency was > 20 µM (inactive).
`COc1ccc(Oc2ncc3nc(-c4cccc(C#N)c4)c(=O)n(Cc4cccc(OC)c4)c3n2)cc1` was tested, and the Potency was > 20 µM (inactive).
For `N#Cc1cccc(-c2nc3cnc(N4CCNCC4)nc3n(C3CC3)c2=O)c1`, the Potency was > 20 µM (inactive).
With `CC(=O)N1CCC2(CCN(Cc3cc(C(F)(F)F)cc(C(F)(F)F)c3)CC2)CC1` the Potency was > 20 µM (inactive).
In the case of `CN1CCC2(CC1)CCN(C(=O)c1cccc(F)c1)CC2`, the Potency is reported as > 20 µM (inactive).
`COCC(=O)N1CCC2(CC1)CN(C(=O)Nc1ccc(OC)cc1)C2` was tested, and the Potency was > 20 µM (inactive).
`Cc1noc(C)c1C(=O)N1CCC2(CCN(Cc3cc(C(F)(F)F)cc(C(F)(F)F)c3)CC2)CC1` was tested, and the Potency was > 4 µM (inactive).
`COc1cccc(-c2cncnc2-n2ccnc2)c1` was tested, and the Potency was > 20 µM (inactive).
With `CN(C)Cc1ccccc1-c1cc(N(C)C)ncn1` the Potency was > 20 µM (inactive).
`O=C(c1csnn1)N1CCC2(CC1)CN(c1ccccn1)C2` was tested, and the Potency was > 20 µM (inactive).
With `O=c1c(-c2cc(F)cc(F)c2)nc2cnc(N3CCNCC3)nc2n1Cc1cccs1` the Potency was > 20 µM (inactive).
